KKLEB cytotox: reduces viability of KKLEB cystic fibrosis airway cells. KKLEB CF airway cells viability, ATPlite luminescence, overnight; stronger effect = lower value; cells stimulated with P. aeruginosa culture filtrate. activity change (cytotoxicity), % at 5 µM. 360,000 compounds, 0.36% hits;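 active = corrected activity change at or below -50% at 5 µM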
MITF TRPM1 inh: MITF TRPM1 promoter inhibition in SK-MEL-5 cells; inhibition, % at 12.5 µM; SK-MEL-5 TRPM1 promoter luciferase, 24 h; 330,000 compounds, 0.83% hits;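 active = mean inhibition across replicates of 60% or more, whatever share of single replicates reaches that level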
CF NFkB inh: cystic fibrosis NF-kB activation inhibition; inhibition, % at 5 µM; AID 588850; KKLEB NF-kB-GFP reporter, PAF-induced, GFP fluorescence overnight; 360,000 compounds, 0.86% hits;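 active = at least 50% inhibition at 5 µM, scaled per plate between neutral and stimulator controls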;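 also: PAF is a Pseudomonas aeruginosa culture filtrate used as stimulus; plate controls were PAF-stimulated DMSO wells for no effect and unstimulated DMSO wells for full effect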
HIF-2a block: blocks HIF-2a reporter activity | inhibition, % at 18.8 µM | 360,000 compounds, 0.72% hits | 786-0 RCC cells HIF-2a reporter, luciferase luminescence, overnight;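 active = inhibition of the luminescence signal of 40% or more relative to plate controls, in a single-dose primary screen at 18.75 µM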
Shn3 3UTR inh: inhibitors of Schnurri-3 3'UTR reporter in osteoblasts. Clone20 osteoblast Shn3 3'UTR firefly luciferase, 24 h. inhibition, % at 12.5 µM. 360,000 compounds, 0.52% hits;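 active = mean inhibition of at least 75% with every replicate also reaching 75%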;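 also: 0% = median of neutral control wells and 100% = pilot-screen positive control compound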
Peg3 prom inh: reduces Peg3 promoter-driven luciferase expression in HeLa; HeLa PEG-Prom luciferase reporter, luminescence, overnight; inhibition, % at 20 µM; AID 588405; 360,000 compounds, 1.7% hits;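 active = inhibition of at least 50% at 20 µM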
* = called active by the depositor; nt = not tested or not shown. Rows were chosen to be rich in hits. Some 2.8% of all compounds tested hit in one or more screens of this group.

SMILES	KKLEB cytotox	MITF TRPM1 inh	CF NFkB inh	HIF-2a block	Shn3 3UTR inh	Peg3 prom inh
O=C(CSc1ccccc1)N(c1ccc(Br)cc1)c1nccs1	-16	-12	21	-20	6	-6
O=C(O)CCCC(=O)N1N=C(c2ccccc2)CC1c1cccs1 (stereo not given)	2	-2	-13	6	10	-5
CCOc1ccc(CCN2C(=O)C(=O)N([C@@H](Cc3ccccc3)CN3CCC[C@H]3CN3C(=O)C(=O)NC[C@@H]3Cc3ccccc3)C[C@@H]2Cc2ccc(O)cc2)cc1	nt	nt	nt	-1	nt	nt
Cc1cc(/C=N/n2cnnc2)c(C)n1-c1ccc(OCc2ccc(Cl)cc2Cl)cc1	-3	92*	-2	81*	98*	41
CCCNC(=O)Cn1cnc2sc(C(=O)N3CCN(Cc4ccc5c(c4)OCO5)CC3)c(C)c2c1=O	10	11	17	19	17	8
O=C(/C=C/c1ccc(Cl)cc1Cl)Nc1cccc(S(=O)(=O)NC2=NCCC2)c1	-58*	-34	-3	-177	-14	-161
Cc1cc(SCC(=O)N/N=C/c2ccc(O)cc2O)nc2ccccc12	-1	36	1	14	92*	54*
Cc1ccc2c(c1)c1c(n2CC(O)CNC2CCCCC2)CCCC1 (stereo not given)	1	12	15	-13	14	102*
Nc1nc(COc2ccc(F)cc2Cl)nc(N2CCCCC2)n1	-8	-8	4	9	16	19
Cc1ccc(N=C2NC(=O)/C(=C/c3cccs3)S2)cc1C	-19	-25	52*	-108	4	-69
Cc1c(C(=O)N(Cc2cccc(Br)c2)C2CCS(=O)(=O)C2)oc2ccccc12 (stereo not given)	-10	28	-9	24	86*	25
COc1ccc(/C=C(/NC(=O)c2ccccc2)C(=O)N2CCOCC2)cc1OC	2	6	-12	8	-12	-3
O=C1O[C@@H](c2ccccc2)C[C@@H](O)[C@H](O)CCCCc2ccccc21	nt	nt	nt	3	nt	nt
O=C1/C(=C\c2cccnc2)SC(=S)N1C1CCS(=O)(=O)C1 (stereo not given)	-6	53	66*	28	-11	39
O=C(Cc1ccc([N+](=O)[O-])cc1)N1N=C(c2ccncc2)CC1(O)C(F)(F)F (stereo not given)	-15	1	-5	29	13	13
CC(C)(C)OC(=O)NCc1ccc(NC(=O)c2nc[nH]c2C(=O)NCCCNC(=O)c2[nH]cnc2C(=O)Nc2ccc(CNC(=O)OC(C)(C)C)cc2)cc1	7	30	40	16	9	78*
O=C(N/N=C/c1cc2ccccc2nc1Cl)/C(=C/c1cccs1)NC(=O)c1ccccc1	10	10	-30	18	5	66*
CC1CCN(c2ccc(NC(=O)c3ccc([N+](=O)[O-])o3)cc2)CC1	-98*	81*	95*	53*	91*	106*
O=C(CSc1ncnc2c1sc1ccccc12)Nc1ccc(Br)cc1	-57*	8	43	10	11	-7
CC(C)Cn1c(N)c(C(=O)NCC2CCCO2)c2nc3ccccc3nc21 (stereo not given)	-5	1	36	13	14	32
CCn1c(SCC(=O)N2CCCCCC2)nc2c(c1=O)SCC2	3	7	8	13	7	10
CC(/C=N\NC(=O)Cn1c(C)nc2ccccc21)=C\c1ccccc1	7	2	-20	12	85*	-6
CCOC(=O)c1ccc(NC(=O)c2nc[nH]c2C(=O)NCCCCNC(=O)c2[nH]cnc2C(=O)Nc2ccc(C(=O)OCC)cc2)cc1	-36	27	45	1	45	97*
CC1=NOC(=O)/C1=C\c1ccc(-c2cccc(Cl)c2)o1	-33	76*	93*	83*	81	105*
Oc1c(Br)cc(Br)cc1/C=N/Nc1ccc(Cl)nn1	-20	66*	3	18	95*	48
NS(=O)(=O)c1ccc(N=Nc2c[nH]c(=O)c(O)c2)cc1	1	3	3	41*	0	17
N#C/C(=C\c1ccc(OCc2cccc(C(=O)O)c2)cc1)C(=O)NCc1ccco1	-7	-8	2	-105	-42	-85
CCC(CC)C(=O)c1c[nH]c(C(=O)N2CCN(c3ccccc3)CC2)c1	4	-6	-5	10	17	11
N=c1n(Cc2ccc(Cl)cc2)c2ccccc2n1CC(O)COc1ccccc1 (stereo not given)	-50	94*	34	-22	86*	101*
CCOC(=O)c1sc(Nc2nc3c(OC)cccc3s2)cc1C	-5	-45	-13	-223	-25	77*
